The values below come from PubChem BioAssay AID1347076 (National Center for Advancing Translational Sciences (NCATS), 2019).

Out of some 400,000 compounds screened, about 13,000 (3.2%) were called active. Roughly 18% stayed inconclusive and do not appear here. This is one part of a sample in which actives are shown more often than they occur. Unmarked numbers belong to inactive results. The call rests on the fitted dose curve; in most records, active means well fitted cell-killing curve with a large enough effect; inconclusive means small, poorly fitted or top-dose-only effect, or effect the other way; inactive means flat fitted curve, though single readings scatter.
On the % scale 0 is the no-effect control and ±100 the full control effect; potency means the concentration at half of the fitted maximal effect.

The test in a line: qHTS assay for MDR1-selective chemotherapeutics: Primary screen using the drug-selected MDR subline cells KB-V1. Further: nearly all actives have a fitted effect of over 60% in size. The settings on record: KB-V1 MDR cells viability, CellTiter-Glo, 72 h; series mostly up to 46.1 µM; activity change, negative = cytotoxicity: at the top concentration. From the text: A prime difficulty in effectively treating cancer is the development of cellular resistance to multiple structurally unrelated anticancer drugs, a phenomenon known as multidrug resistance (MDR). […] Numerous strategies to overcome P-gp-mediated MDR have been explored, including the design of drugs that evade recognition and efflux, and development of inhibitors to block efflux and restore drug accumulation. […] An alternative approach is to exploit resistance by identifying drugs that target MDR cells over the non-resistant parental cells from which they were selected. […] The development of MDR1-selective agents represents a new strategy for resolving multidrug resistance, as it remains a long-standing clinical challenge for cancer chemotherapy.
Our goal is to identify compounds that selectively kill P-gp-expressing MDR cells. We will identify MDR1-selective compounds by comparing toxicity of compounds in the screening library against parental, drug-naive (KB-3-1) adenocarcinoma cells as well as their drug-selected MDR sub-line (KB-V1). The differential toxicity of compounds against these two cell lines will be used to identify MDR1-selective compounds, whose cytotoxicity is potentiated, rather than diminished, by P-gp expression. This assay will be utilized to conduct a quantitative high-throughput screen (qHTS) in collaboration with the NIH Chemical Genomics Center to identify selective agents, and probe hits arising from the screen will be validated using secondary assays and characterized through a well-established follow-up research program. This screen was run against the entire NCGC library collection of about 400,000 compounds.
NIH Molecular Libraries Probe Production Network [MLPCN]
NIH Chemical Genomics Center [NCGC]
PI: Michael Gottesman, National Cancer Institute, NIH
Briefly, 5 microL of media containing either KB-V1 cells (columns 1-2, 4-48) are dispensed into Greiner white, treated solid-bottom 1536-well assay plates (media-only control is added to column 3). Compounds are then transferred via Kalypsys pin tool equipped with 1536-pin array (10 nL slotted pins, V&P Scientific, San Diego, CA). Following addition of compound, the plates are incubated at 37 degrees C for 72 hours. CellTiter-Glo (2.5 µL/well) is then added, and the plates are read in a ViewLux reader (Perkin-Elmer, clear luminescence filter, 1 second exposure, 1x binning) following a 10 minute incubation. All cells are dispensed in DMEM phenol-red free media containing 10% FBS.
Library plates were screened starting from the lowest and proceeding to the highest concentration. Vehicle-only plates, with DMSO being pin-transferred to columns 5-48, will be inserted uniformly at the beginning and the end of each library in order to monitor and record any shifts in the background, which can be affected by reagent dispensers or loss in enzyme activity over time. Screening data will be corrected, normalized, and concentration-effect relationships will be derived by using publicly-available NCGC, NCATS curve fitting algorithms (http://ncgc.nih.gov/pub/openhts).
A general note: qHTS replaces the single test concentration by a dilution series.
In the case of `Cc1ccccc1-c1ccc2c(c1)O[C@@H](CN(C)Cc1ccc(C(=O)O)cc1)[C@@H](C)CN([C@H](C)CO)S2(=O)=O`, the “activity change, negative = cytotoxicity” value is -0.477%.

On to `O=C(NCCO)c1cccc(-c2cccc3nccn23)c1`, for which the “activity change, negative = cytotoxicity” value was 2.1%.

With `CC(C)NC(=O)C1CCC(Cn2c(=O)c3sccc3n(Cc3ccc(F)cc3)c2=O)CC1` (stereo not given), the “activity change, negative = cytotoxicity” value was 14.1%.

Regarding `C=CCSc1nc(Cc2ccc(Cl)cc2)nc2ccccc12`, the Potency is 16.4 µM (active).

For the molecule `CCOC(=O)c1ccc2[nH]c3c(c2c1)CCCC3NC=O` (stereo not given), the “activity change, negative = cytotoxicity” value is -6.76%.

As to `C[C@H](CO)N1C[C@H](C)[C@@H](CN(C)Cc2ccc3c(c2)OCO3)OCc2cnnn2CCCC1=O`, the “activity change, negative = cytotoxicity” value is 25.2%.

As to `Cn1c(=N)n(CC(O)c2cccs2)c2ccccc21` (stereo not given), the “activity change, negative = cytotoxicity” value is 4.57%.

Consider `Nc1ncnc2c1ncn2[C@@H]1O[C@H](C(=O)NCC(F)(F)F)[C@@H](O)[C@H]1O`, for which the “activity change, negative = cytotoxicity” value was 13.3%.

As to `CCCCn1c(SCC(=O)NCC2CCCO2)nc2ccc(N3CCOCC3)cc2c1=O` (stereo not given), the Potency was 3.66 µM (active).

In the case of `Cc1ccc(S(=O)(=O)N2CCN(S(=O)(=O)N3CCOCC3)CC2)cc1`, the “activity change, negative = cytotoxicity” value was 6.91%.

With `COCOCCn1cc(CN2CCS(=O)(=O)N(Cc3ccc(-c4cccc(N(C)C)c4)cc3)C(CC(C)C)C2=O)nn1` (stereo not given), the “activity change, negative = cytotoxicity” value is 11.8%.

In the case of `CCOc1ccccc1NC(=O)Cn1c(=O)n(Cc2ccccc2)c(=O)c2c(C)c(C(=O)N(C)C)sc21`, the “activity change, negative = cytotoxicity” value was 13.6%.

Regarding `CC1(C(=O)NS(=O)(=O)c2cccs2)CCN1C(=O)Cc1ccc(-c2ccccc2)cc1` (stereo not given), the “activity change, negative = cytotoxicity” value is 2.38%.

Take `Cc1nnc(NC(=O)CSc2nc(C3CCCCC3)nc3ccccc23)s1`: the “activity change, negative = cytotoxicity” value was -17.9%.

Turning to `CCOC(=O)c1c(NC(=O)Cc2coc3ccc(CC)cc23)sc2c1CCC2`, the “activity change, negative = cytotoxicity” value was -15.3%.

Consider `CC1CN(c2nc(Nc3ccccc3)nc(N)c2[N+](=O)[O-])CC(C)O1` (stereo not given), for which the “activity change, negative = cytotoxicity” value was -8.14%.

As to `COc1cc(OC)cc(C(=O)NCCc2csc3nc(-c4ccccc4F)nn23)c1`, the “activity change, negative = cytotoxicity” value is -5.31%.

Regarding `O=S(=O)(Nc1ccc2nc(N3CCOCC3)sc2c1)c1ccccc1`, the “activity change, negative = cytotoxicity” value was -27.7%.

For the molecule `O=C(NCC1CCCO1)c1cc2c([nH]c3ccccc32)c(-c2ccc(F)cc2)n1` (stereo not given), the Potency was 11.6 µM (active).

`Cc1ccc(-c2n[nH]c(=S)n2/N=C/c2cc3c(cc2[N+](=O)[O-])OCO3)cc1`: the Potency was 8.2 µM (active).

Take `CO[C@@H]1CN(C)C(=O)c2cc(NC(=O)C3CC3)ccc2OC[C@H](C)N(C(=O)CN2CCOCC2)C[C@@H]1C`: the “activity change, negative = cytotoxicity” value is 1.93%.

With `COCCCNC(=O)CNC(=S)N(Cc1cc(OC)c(OC)c(OC)c1)C1CCCC1`, the Potency was 20.6 µM (active).

Regarding `N#CC1(Nc2ccc3c4c(cccc24)CC3)CCCCC1`, the “activity change, negative = cytotoxicity” value was 10.3%.

As for `CC1CCCN(CC(=O)Nc2cc(Cl)ccc2Oc2ccccc2)C1` (stereo not given), the “activity change, negative = cytotoxicity” value is 2.14%.

For the molecule `O=C(COC(=O)Cc1ccc(Cl)cc1Cl)NCc1ccco1`, the “activity change, negative = cytotoxicity” value is 12.7%.

As to `O=C(CS(=O)(=O)c1cccc2nsnc12)N1CCN(c2cccc(Cl)c2)CC1`, the “activity change, negative = cytotoxicity” value was 0%.

For the molecule `CCCCn1c(CNC(=O)C23CC4CC(CC(C4)C2)C3)nnc1SCC(=O)Nc1ccc(C)cc1`, the “activity change, negative = cytotoxicity” value is -26.2%.

On to `CC(C)c1ccc(S(=O)(=O)NC2CCCC2)cc1`, for which the “activity change, negative = cytotoxicity” value was -29.7%.

As to `COc1ccc(NC(=O)CN(C)C(=O)c2cc(C3CC3)nn2-c2ccccc2)cc1`, the “activity change, negative = cytotoxicity” value was -6.56%.

In the case of `CS(=O)(=O)c1cccc(-c2ccc3nncn3c2)c1`, the “activity change, negative = cytotoxicity” value is -2.98%.

As to `Cc1ccc(OCc2cc(C(=O)N(C)CCc3ccccc3)no2)cc1C`, the “activity change, negative = cytotoxicity” value was -18.2%.

Regarding `COc1ccc(-c2ccc(=O)n(CC(=O)Nc3ccc(Br)cc3F)n2)cc1`, the “activity change, negative = cytotoxicity” value is 5.96%.

For the molecule `CCC(=O)N1c2ccccc2CC1C(=O)N1CCN(c2ccccc2F)CC1` (stereo not given), the “activity change, negative = cytotoxicity” value was -0.299%.

Take `COc1ccc(C2C(=O)N(C3CCCCC3)CC(=O)N2Cc2ccccc2Cl)cc1OC` (stereo not given): the “activity change, negative = cytotoxicity” value was -16%.

For `COC(=O)C[C@H]1C=C[C@H](NC(=O)c2ccc(F)cc2)[C@@H](CO)O1`, the “activity change, negative = cytotoxicity” value is -15%.

As to `CCc1nc2c(OCC(N)=O)cccn2c1N(C)C(=O)c1ccc(OC)cc1`, the “activity change, negative = cytotoxicity” value was 0%.

With `CN(C)c1ccc(/C=C2\C=Cc3ccccc32)cc1Br`, the “activity change, negative = cytotoxicity” value is 0.234%.

For `O=C(CN1CCc2ccccc2C1)Nc1cccc(S(=O)(=O)N2CCOCC2)c1`, the Potency was 18.4 µM (active).

With `COC(=O)CCCCC1=CCC2C(=O)C=C(O)C2C1` (stereo not given), the “activity change, negative = cytotoxicity” value was 3.11%.

For the molecule `O=C(CSc1ccccc1)Nc1cccc(S(=O)(=O)N2CCCCC2)c1`, the “activity change, negative = cytotoxicity” value is 3.31%.

As to `Cc1ccc(NC(=O)Nc2nnc(-c3ccncc3)s2)cc1`, the “activity change, negative = cytotoxicity” value is -5.82%.

As to `CCOc1ccc(N(CC)S(=O)(=O)N2CCCC(C(=O)Nc3ccc(C(C)=O)cc3)C2)cc1` (stereo not given), the “activity change, negative = cytotoxicity” value was -22.2%.

Consider `Cc1c(NS(=O)(=O)c2cccc(C(=O)Nc3ccc(SC(F)F)cc3)c2)c(=O)n(-c2ccccc2)n1C`, for which the Potency was 5.17 µM (active).

For the molecule `O=C(Cn1nnc(-c2ccc3c(c2)OCO3)n1)NCc1ccco1`, the “activity change, negative = cytotoxicity” value was 17.1%.

With `COc1ccc(CC(=O)NC(C)c2ccc(Cl)c(Cl)c2)cc1S(=O)(=O)N1CCOCC1` (stereo not given), the Potency is 23.1 µM (active).

Consider `O=C(Nc1cccc(S(=O)(=O)N2CCCCC2)c1)c1cncc(Br)c1`, for which the “activity change, negative = cytotoxicity” value is -2.51%.

Turning to `COc1ccc(-c2nn(-c3ccccc3)cc2/C=N/Nc2ccccn2)cc1OC`, the Potency was 3.66 µM (active).

As for `Cc1ccc(S(=O)(=O)/N=C(/Nc2ccccn2)c2ccc(Cl)cc2)cc1`, the “activity change, negative = cytotoxicity” value is -13.7%.

In the case of `CCCNC(=O)C1(C)CCN(Cc2csc(-c3ccc(Cl)cc3)n2)C1` (stereo not given), the “activity change, negative = cytotoxicity” value was 1.9%.

Regarding `CC(Oc1ccc(Br)cc1)C(=O)NC1CCCCCC1` (stereo not given), the “activity change, negative = cytotoxicity” value is -11%.
